Active and inactive are the calls of the source. The calls were made as follows: active = hit-call score of the fitted dose curve at least 0.9, where 1 is the maximum; inactive = score below 0.9.
Tests used:
Settings in all cases: mRNA level, 48 h; actives raise or lower the signal
[1] = read-out: Peroxisomal acyl-coenzyme A oxidase 1 (ACOX1) gene, ACOX1 (gene 51); test: LTEA_HepaRG_ACOX1: Life Technologies and Expression Analysis (LTEA) Assay for Peroxisomal acyl-coenzyme A oxidase 1 (ACOX1) gene using HepaRG (AID 2283467)
Summary of the method: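 ACOX1 transcript levels were quantified by TaqMan qRT-PCR against three housekeeping genes after 48 h chemical exposure of differentiated human HepaRG cells. Exposure used eight half-log steps topping at 100 uM, 0.5% DMSO vehicle, in duplicate. Bidirectional curve fits were made relative to DMSO.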

[2] = read-out: Alkaline Phosphatase, Placental (ALPP) gene, ALPP (gene 250); test: LTEA_HepaRG_ALPP: Life Technologies and Expression Analysis (LTEA) Assay for Alkaline Phosphatase, Placental (ALPP) gene using HepaRG (AID 2283468);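 as to AC50: differentiated human HepaRG liver cells in serum-free induction medium; ALPP transcript by TaqMan qRT-PCR normalized to ACTB GAPDH and POLR2A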
Summary of the method: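 Using human liver HepaRG cells, chemicals are tested in duplicate over 48 h at half-log concentrations topping at 100 uM; phenobarbital 1 mM serves as induction control. ALPP mRNA change by qRT-PCR, bidirectional fit against vehicle.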

[3] = read-out: Bcl-2 (BAD) gene, BAD (gene 572); test: LTEA_HepaRG_BAD: Life Technologies and Expression Analysis (LTEA) Assay for Bcl-2 (BAD) gene using HepaRG (AID 2283469)
Summary of the method: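 Read-out: qRT-PCR of BAD mRNA, normalized to three housekeeping genes. Human HepaRG cultures got 48 h chemical exposure in 0.5% DMSO, duplicate eight-point half-log series topping at 100 uM. Gain or loss of signal fitted versus DMSO vehicle.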

[4] = read-out: Bcl-2 (BAX) gene, BAX (gene 581); test: LTEA_HepaRG_BAX: Life Technologies and Expression Analysis (LTEA) Assay for Bcl-2 (BAX) gene using HepaRG (AID 2283470)
Summary of the method: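 Human HepaRG cells treated in duplicate for 48 h across eight concentrations (max 100 uM, 0.5% DMSO); BAX expression measured by qRT-PCR.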

[5] = read-out: adenosine kinase (ADK) gene, ADK (gene 132); test: LTEA_HepaRG_ADK: Life Technologies and Expression Analysis (LTEA) Assay for adenosine kinase (ADK) gene using HepaRG (AID 2283471)
Summary of the method: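 HepaRG (human liver), 48 h chemical exposure, 8-pt half-log series, top 100 uM, 0.5% DMSO vehicle. Readout: ADK mRNA by qRT-PCR vs housekeeping genes; bidirectional curve fit relative to DMSO baseline.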

[6] = read-out: Alpha-fetoprotein (AFP) gene, AFP (gene 174); test: LTEA_HepaRG_AFP: Life Technologies and Expression Analysis (LTEA) Assay for Alpha-fetoprotein (AFP) gene using HepaRG (AID 2283472);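 as to AC50: AFP transcript by TaqMan qRT-PCR normalized to ACTB GAPDH and POLR2A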
Summary of the method: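 Measures AFP mRNA change in HepaRG after 48 h chemical exposure (8 half-log concentrations, highest 100 uM, 0.5% DMSO). Fold change relative to DMSO, fitted in both directions.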

BCL2L11 (gene 10018) = test: LTEA_HepaRG_BCL2L11: Life Technologies and Expression Analysis (LTEA) Assay for Bcl-2 (BCL2L11) gene using HepaRG (AID 2283473)
Summary of the method: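 Human hepatic HepaRG cultures are treated 48 h with test chemicals (maximum 100 uM, 0.5% DMSO vehicle). Expression of BCL2L11 is measured by qRT-PCR against ACTB, GAPDH and POLR2A, with activity in either direction scored relative to vehicle.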

[7] = read-out: Apolipoprotein A-V (APOA5) gene, APOA5 (gene 116519); test: LTEA_HepaRG_APOA5: Life Technologies and Expression Analysis (LTEA) Assay for Apolipoprotein A-V (APOA5) gene using HepaRG (AID 2283474)
Summary of the method: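 Concentration-response of APOA5 expression in HepaRG: eight half-log doses to 100 uM, 48 h, qRT-PCR normalized to ACTB/GAPDH/POLR2A, bidirectional fitting with 0.5% DMSO as baseline.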

[8] = read-out: Apoptosis regulator Bcl-2 (Homo sapiens) (UniProt P10415); test: LTEA_HepaRG_BCL2: Life Technologies and Expression Analysis (LTEA) Assay for Bcl-2 gene using HepaRG (AID 2283475);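 also: BCL2 transcript by TaqMan qRT-PCR normalised to ACTB GAPDH and POLR2A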
Summary of the method: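 Each chemical was tested in duplicate on HepaRG cultures held in serum-free induction medium for 48 h, highest concentration 100 uM with half-log dilutions. Transcript levels came from multiplexed qRT-PCR, normalised to housekeeping genes; activity was scored in either direction relative to DMSO.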

[9] = read-out: Bcl-2 (BID) gene, BID (gene 637); test: LTEA_HepaRG_BID: Life Technologies and Expression Analysis (LTEA) Assay for Bcl-2 (BID) gene using HepaRG (AID 2283476)
Summary of the method: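 Assay used HepaRG hepatic cells treated 48 h in serum-free medium with half-log dilutions from 100 uM. Endpoint: BID mRNA, qRT-PCR, normalized to ACTB/GAPDH/POLR2A.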

Chain of Apoptosis regulator Bcl-2 (Homo sapiens) (P10415 whole entry, looked up): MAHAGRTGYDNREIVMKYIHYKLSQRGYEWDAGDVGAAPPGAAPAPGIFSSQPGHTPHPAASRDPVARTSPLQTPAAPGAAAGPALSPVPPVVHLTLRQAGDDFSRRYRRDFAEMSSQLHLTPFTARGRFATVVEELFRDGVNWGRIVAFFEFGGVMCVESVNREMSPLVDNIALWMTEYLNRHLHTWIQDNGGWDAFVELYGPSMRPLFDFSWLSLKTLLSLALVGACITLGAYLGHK

Row | Structure (SMILES) | outcome [1] | outcome [2] | outcome [3] | outcome [4] | outcome [5] | outcome [6] | outcome (BCL2L11 (gene 10018)) | outcome [7] | outcome [8] | outcome [9] | AC50 [1] | AC50 [2] | AC50 [4] | AC50 [6] | AC50 (BCL2L11 (gene 10018)) | AC50 [7] | AC50 [8] | AC50 [5] | AC50 [9]
1 | COc1ccc(C(=CC(=O)N2CCOCC2)c2ccc(Cl)cc2)cc1OC | inactive | inactive | inactive | inactive | inactive | inactive | inactive | inactive | inactive | inactive | – | – | – | – | – | – | – | – | –
2 | CCc1cccc(CC)c1N(COC)C(=O)CCl | inactive | inactive | inactive | inactive | inactive | inactive | inactive | inactive | inactive | inactive | – | – | – | – | – | – | – | – | –
3 | COP(=O)(OC)OC(Br)C(Cl)(Cl)Br (stereo not given) | inactive | inactive | inactive | – | inactive | inactive | – | inactive | inactive | – | – | – | – | – | – | – | – | – | –
4 | CSc1nnc(C(C)(C)C)c(=O)n1N | inactive | inactive | inactive | inactive | inactive | inactive | inactive | inactive | inactive | inactive | – | – | – | – | – | – | – | – | –
5 | CCCCOC(=O)[C@@H](C)Oc1ccc(Oc2ccc(C#N)cc2F)cc1 | – | inactive | inactive | inactive | inactive | inactive | inactive | inactive | inactive | inactive | 39.7 µM (active) | – | – | – | – | – | – | – | –
6 | N#CSCSC#N | inactive | – | inactive | – | inactive | – | – | inactive | inactive | inactive | – | 12.5 µM (active) | 50 µM (active) | 80.2 µM (active) | 78.8 µM (active) | – | – | – | –
7 | CC(COc1ccc(Oc2ccccc2)cc1)Oc1ccccn1 (stereo not given) | inactive | inactive | inactive | inactive | inactive | – | inactive | inactive | inactive | inactive | – | – | – | 38.9 µM (active) | – | – | – | – | –
8 | C[N+]1(C)CCCCC1 | inactive | inactive | inactive | inactive | inactive | inactive | inactive | inactive | inactive | inactive | – | – | – | – | – | – | – | – | –
9 | CCOP(=S)(OCC)Oc1ccc2c(C)c(Cl)c(=O)oc2c1 | inactive | – | inactive | inactive | inactive | – | inactive | inactive | inactive | inactive | – | 50 µM (active) | – | 36.6 µM (active) | – | – | – | – | –
10 | CCCCSP(=O)(SCCCC)SCCCC | inactive | inactive | inactive | inactive | inactive | – | inactive | inactive | inactive | inactive | – | – | – | 50 µM (active) | – | – | – | – | –
11 | C=C(C)[C@H]1Cc2c(ccc3c2O[C@@H]2COc4cc(OC)c(OC)cc4[C@@H]2C3=O)O1 | – | – | inactive | – | inactive | – | – | – | – | inactive | 11.7 µM (active) | 0.384 µM (active) | 6.55 µM (active) | 0.985 µM (active) | 1.07 µM (active) | 12.9 µM (active) | 2.94 µM (active) | – | –
12 | CCOC(=O)COc1cc(-c2nn(C)c(OC(F)F)c2Cl)c(F)cc1Cl | inactive | inactive | inactive | inactive | inactive | inactive | inactive | inactive | inactive | inactive | – | – | – | – | – | – | – | – | –
13 | Nc1c(Cl)cc([N+](=O)[O-])cc1Cl | – | – | inactive | inactive | – | – | – | – | – | – | 22.8 µM (active) | 50 µM (active) | – | 39.3 µM (active) | 50 µM (active) | 68.5 µM (active) | 50 µM (active) | 64.1 µM (active) | 83.3 µM (active)
14 | C[Si](Cn1cncn1)(c1ccc(F)cc1)c1ccc(F)cc1 | – | – | – | – | inactive | – | inactive | – | – | – | 40.9 µM (active) | 50 µM (active) | 78.9 µM (active) | 25.4 µM (active) | – | 15.8 µM (active) | 35 µM (active) | – | –
15 | COc1cccc(C(=O)NN(C(=O)c2cc(C)cc(C)c2)C(C)(C)C)c1C | inactive | inactive | inactive | inactive | inactive | – | inactive | inactive | inactive | inactive | – | – | – | 7.69 µM (active) | – | – | – | – | –
16 | CCOP(=S)(OCC)OC(Cl)C(Cl)(Cl)Cl (stereo not given) | inactive | inactive | inactive | inactive | inactive | inactive | inactive | inactive | inactive | inactive | – | – | – | – | – | – | – | – | –
17 | CN(C)C(=O)Nc1cccc(C(F)(F)F)c1 | inactive | inactive | inactive | inactive | inactive | inactive | – | inactive | inactive | – | – | – | – | – | 50 µM (active) | – | – | – | 79.3 µM (active)
